Hits are enriched below; roughly 19% of the tested compounds scored in any of these assays.
DT40 TDP1 CPT: growth inhibition of DT40 Tdp1-/-;hTDP1 cells with camptothecin (screen for TDP1 inhibitors) | chicken DT40 Tdp1-/-;hTDP1 cells + 20 nM CPT, ATP luminescence, 48 h | Potency, µM (highest dose often 46.2 µM), for the others: at the top dose activity change, negative = growth inhibition, hits mostly inhibitors | 420,000 compounds, 12% hits | AID 686979; also: potency is read from the fitted curve at half-maximal effect; % is scaled to controls: 0 for no effect and ±100 for the full control effect; nearly all actives have a fitted effect of over 55% in size
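Chicken DT40 Tdp1-/- cells stably complemented with human TDP1 were seeded at 400 cells/well in medium containing 20 nM camptothecin, exposed to pin-transferred compounds, and grown at 37 °C for at least 48 hr. Viability was read as ATP luminescence.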
HepG2 viability: HepG2 cytotoxicity, counter-screen for TGF-b inhibitors. HepG2 CAGA-GFP viability, ATP luminescence, 18 h. Potency, µM (top dose mostly 46.1 µM), inactives show at the highest dose activity change, negative = cytotoxicity, most hits filed as cytotoxic. 410,000 compounds, 0.76% hits; also: potency is read from the fitted curve at half-maximal effect
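HepG2 CAGA-GFP cells (1000/well, DMEM with 1% FBS) received compound, then TGF-beta at 500 pg/mL final, and were incubated 18 hours at 37 degrees C. Viability was read by CellTiter-Glo luminescence. Media-only wells were set as complete cell-killing and DMSO as no toxicity.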
IL1B secr inh: blocks inflammasome-driven IL-1 beta release | activity change, % at 57.5 µM | 360,000 compounds, 4.7% hits | AID 743279 | THP-1 LPS/ATP IL-1B secretion, AlphaLISA, 16 h; stronger effect = lower value; in the data active = activity change below about -50%; inconclusive = mostly about -30% to -49%; also: % is scaled to controls: 0 for no effect and ±100 for the full control effect
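THP-1 cells pretreated 1 hr with compounds (up to 57.5 uM final), then stimulated with LPS (250 ng/mL final) plus ATP (1.25 mM final); secreted IL-1B measured by AlphaLISA after 16 hr, decreased signal indicating inhibition.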
ASM inhibitor: blocks human secretory acid sphingomyelinase | placental ASM, HMU-PC fluorogenic substrate, 60 min | Potency, µM (highest dose often 57.5 µM), inactives show at the top dose activity change, negative = inhibition, hits mostly inhibitors | 340,000 compounds, 0.006% hits; also: potency is read from the fitted curve at half-maximal effect
Target sequence (P17405 47-631 limits assumed): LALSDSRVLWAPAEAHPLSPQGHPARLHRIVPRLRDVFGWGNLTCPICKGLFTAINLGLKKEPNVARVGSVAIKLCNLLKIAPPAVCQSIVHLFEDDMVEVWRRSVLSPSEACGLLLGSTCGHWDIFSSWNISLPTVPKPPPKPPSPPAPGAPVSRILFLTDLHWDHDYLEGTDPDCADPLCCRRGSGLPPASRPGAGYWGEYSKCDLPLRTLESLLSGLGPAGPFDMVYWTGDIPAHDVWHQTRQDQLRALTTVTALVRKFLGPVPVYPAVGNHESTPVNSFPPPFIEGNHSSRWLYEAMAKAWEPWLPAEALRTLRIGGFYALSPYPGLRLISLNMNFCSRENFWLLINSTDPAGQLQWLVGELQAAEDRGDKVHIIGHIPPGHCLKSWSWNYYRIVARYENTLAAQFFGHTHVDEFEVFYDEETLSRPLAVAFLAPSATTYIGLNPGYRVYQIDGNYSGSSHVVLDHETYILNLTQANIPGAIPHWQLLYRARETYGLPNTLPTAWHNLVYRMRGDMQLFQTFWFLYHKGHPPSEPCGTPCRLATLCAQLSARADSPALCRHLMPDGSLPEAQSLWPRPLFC
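Human placenta-derived ASM enzyme was preincubated with compound for 10 minutes at room temperature, then given fluorogenic substrate HMU-PC0 (9 uM final) for 60 minutes at 37 °C; a pH 10 stop preceded fluorescence reading at Ex 386/Em 447 nm.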
DT40 TDP1 no CPT: qHTS for Inhibitors of human tyrosyl-DNA phosphodiesterase 1 (TDP1): qHTS in cells in absence of CPT | 420,000 compounds, 15% hits | Potency, µM (doses to about 46.2 µM), for inactives: at the top dose activity change, negative = growth inhibition, most hits filed as inhibitors | DT40 Tdp1-/- hTDP1 cells, no CPT, ATP luminescence, 48 h; also: potency is read from the fitted curve at half-maximal effect; % is scaled to controls: 0 for no effect and ±100 for the full control effect; nearly all actives have a fitted effect of over 55% in size
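Chicken DT40 Tdp1-/- cells stably complemented with human TDP1 were seeded at 400 cells/well with DMSO in place of 20 nM camptothecin. After compound pinning, cells grew at least 48 hr at 37 °C; viability read by CellTiter-Glo luminescence.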
TGFb SMAD3 inh: TGF-b pathway inhibition; Potency, µM (doses to about 46.1 µM), without a hit: at the highest dose activity, negative = inhibition, hits mostly inhibitors; AID 588855; 410,000 compounds, 1.2% hits; HepG2 CAGA-GFP TGF-b/SMAD3 reporter, GFP fluorescence, 18 h; TGF-beta stimulated, 500 pg/mL final; also: potency is read from the fitted curve at half-maximal effect; % is scaled to controls: 0 for no effect and ±100 for the full control effect; nearly all actives have a fitted effect of over 65% in size
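TGF-beta reporter screen: HEPG2 CAGA-GFP, 1% FBS, 500 pg/mL TGF-beta final, 18 h; per-cell GFP summed per well; curves fitted and categorized by class.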
* hit, by the source's call; ? = inconclusive; / = no result given. Unless noted, calls follow the shape of the dose curve; as a rule, active = well fitted curve in the direction sought with a large enough effect; inconclusive = small, poorly fitted or top-dose-only effect, or another doubt; inactive = no such curve, though single readings can be large; an effect the other way counts as inactive or inconclusive.

SMILES	DT40 TDP1 CPT	HepG2 viability	IL1B secr inh	ASM inhibitor	DT40 TDP1 no CPT	TGFb SMAD3 inh
COc1cccc(-c2cnc(C(O)c3ccc(C(C)(C)C)cc3)[nH]2)c1 (stereo unspecified)	?	-37.6%	-26.5	/	18.4µM*	?
CCCC(=O)N(Cc1cccnc1)c1nc2c(OC)ccc(Cl)c2s1	-1.2%	-7.7%	-4.5	0.9%	11.1%	-10.5%
CCc1cccc(C)c1Nc1c(-c2ccc(N(C)C)cc2)nc2cnccn12	?	15.8µM*	/	/	23.1µM*	15.8µM*
Cc1cc(C)n(CCC(=O)NCC2Cc3cc(Cl)cc(-c4cnccn4)c3O2)n1 (stereo unspecified)	-6.2%	/	/	/	-15.6%	/
N=c1n(CCN2CCCCC2)c2ccccc2n1CC(O)c1ccc(Cl)c(Cl)c1 (stereo unspecified)	3.66µM*	11.2µM*	-67.9*	4.1%	8.2µM*	?
CCCCCOC(=O)c1[nH]c2c(c1C)C(=O)C(C(=O)OC)C(C)C2 (stereo unspecified)	9.2µM*	-4.3%	?	-7.7%	18.4µM*	?
Cn1nnnc1SCC(=O)NCCc1ccc(Cl)cc1	0.2%	15.8µM*	-16.6	-1.8%	-28.0%	-12.6%
O=c1[nH]c(Cc2ccccn2)nc2scc(-c3ccc(Cl)cc3)c12	?	-16.6%	-15.1	-0.8%	-18.8%	-10.2%
OCCCNc1ncnc2[nH]ncc12	5.1%	2.3%	11.1	-1.8%	1.3%	4.9%
O=S(=O)(CCN(CCS(=O)(=O)C(F)(F)F)CC1CCCO1)C(F)(F)F (stereo unspecified)	2.31µM*	-16.1%	-5.7	0.5%	2.31µM*	-7.9%
CC(CCc1ccccc1)NC(=O)CSc1n[nH]c(-c2ccccc2)n1 (stereo unspecified)	14.6µM*	-34.0%	/	/	20.6µM*	-41.8%
Nn1c(SCC(=O)Nc2c(Cl)cccc2Cl)nncc1=O	18.1%	-2.4%	-24.3	3.0%	-0.9%	-18.5%
CCOc1ccc2nc(SCC(=O)NCc3ccco3)sc2c1	?	-40.0%	27.7	-3.3%	23.1µM*	-14.7%
C/C(CCc1ccccc1)=N\NC(=S)NCCc1ccccc1	?	-4.3%	11.7	-0.6%	13µM*	-20.2%
O=C(Nc1nnc(C2CC2)s1)c1cc(S(=O)(=O)N2CCCCC2)ccc1N1CCOCC1	-20.0%	-3.9%	?	0.1%	-20.1%	5.4%
CCOc1ccc(NC(=O)CS(=O)CC(=O)N(CC(=O)NC(C)(C)C)C2CCCC2)cc1 (stereo unspecified)	6.0%	7.0%	20.7	1.8%	-11.1%	-3.2%
Cc1ccc(OCc2n[nH]c(=S)n2C2CCCCC2)cc1	29.1µM*	-49.9%	37.0	-9.1%	18.4µM*	-27.0%
COc1ccc(/C=C2\SC(=S)N(CCCC(=O)NNC(=O)c3ccccc3O)C2=O)cc1	?	-0.3%	68.8	22.0%	8.2µM*	2.9%
Cc1cc(NC(=O)C2CCCC2)nc2c1c(=O)oc1ccccc12	?	-1.7%	18.1	-17.8%	18.4µM*	27.3%
COc1ccc(-n2ccn(CC(=O)Nc3ccccc3C(F)(F)F)c(=O)c2=O)cc1OC	-10.1%	4.8%	/	/	-3.8%	16.1%

Source: PubChem BioAssay
